Each structure is given as a SMILES string. The whole screen tested about 360,000 compounds, of which about 11,000 (3.1%) were called active. About 4% were inconclusive and are not listed. The call rests on the fitted dose curve; in most records, active means well fitted inhibition curve with a large enough effect; inconclusive means small, poorly fitted or top-dose-only effect; inactive means no such curve, though single readings can be large or run the other way. Shown is part of a subset that was picked to be rich in actives. Entries that show only a call come without a potency.
Potency means the concentration at half of the fitted maximal effect.

This test concerns the target Schistosoma mansoni thioredoxin glutathione reductase (TGR) (UniProt Q962Y6). The test can be described thus: qHTS Assay for the Inhibitors of Schistosoma Mansoni Peroxiredoxins. Further: nearly all actives have a fitted effect of over 60% in size. The conditions noted are these: purified TGR, DTNB reduction, TNB absorbance 405 nm; series mostly up to 114 µM. The procedure, abridged: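 TGR 20 nM + NADPH 100 uM (dispensed conc.), cpd preinc 15 min RT; start with NADPH (500 uM addition) then DTNB (15 mM addition). Kinetic TNB absorbance, 405 nm filter. Four-parameter Hill fit across titration.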
A general note: qHTS replaces the single test concentration by a dilution series.
With `CCCn1nc(C(=O)N2CCCc3ccccc32)c2ccccc2c1=O`, the Potency result was “inactive”.

In the case of `CCc1cc(=O)oc2c(C)c(OCC(=O)NCCN3CCOCC3)ccc12`, the Potency result is “inactive”.

With `Fc1ccc(-c2nc(Nc3cccc(Cl)c3)nc3c2COc2ccccc2-3)cc1`, the Potency result was “inactive”.

As to `COC(=O)c1ccc(CSc2ccccc2C)o1`, the Potency entry is “inactive”.

For the molecule `Cc1cccc(C)c1-n1ncc(C(=O)NCCCN2CCCCC2)c1C1CCN(C(=O)OC(C)(C)C)CC1`, the Potency entry is “inactive”. For the molecule `CCOc1ccc(Nc2nc3c(S(=O)(=O)c4cccc(Cl)c4)nnn3c3ccsc23)cc1`, the Potency result was “inactive”.

With `CCOc1cccc2c1N[C@@H](c1ccc(C(=O)O)cc1)[C@H]1CC=C[C@@H]21`, the Potency was 7.08 µM (active).

Take `O=C(CSc1nccn1-c1ccc(F)cc1)Nc1cccc2ccccc12`: the Potency entry was “inactive”. On to `CC(CCc1ccccc1)NC(=O)c1cnc(Cl)c(Cl)c1` (configuration not stated), for which the Potency entry is “inactive”. The figure for `Cc1ccccc1CSc1nc(-c2ccccc2)nc2c1Cc1c(CO)cnc(C)c1O2` is 39.8 µM (active); for `O=S(=O)(c1ccccc1)c1nc(-c2ccccc2)oc1NCCCN1CCOCC1` it is “inactive”; for `Cc1cccc(NC(=O)Cn2c(=O)n(CCC(C)C)c(=O)c3cccnc32)c1` it is “inactive”. For `CC(=O)n1c(C=Nc2ccccc2)c(O)c2ccccc21` the value was “inactive”. For the molecule `O=C(Nc1ccc(Sc2ccc(Br)cc2)cc1)c1ccco1`, the Potency entry was “inactive”. Regarding `CCOC(=O)c1ccc2c(c1)N(Cc1cccc(OC)c1)C(=O)c1ccccc1S2(=O)=O`, the Potency entry was “inactive”. Regarding `CC1=C/C(=N\OS(=O)(=O)c2ccccc2)C=CC1=O`, the Potency is 2.24 µM (active).

Take `CCCCOC(=O)c1ccc(N2C(=O)CC(N3CCN(C/C=C/c4ccccc4)CC3)C2=O)cc1` (configuration not stated): the Potency result was “inactive”. For `COc1ccc(N2C(=O)C3C(C2=O)C(C(=O)c2ccccc2)N2CCCC32)cc1` (configuration not stated), the Potency is 22.4 µM (active).

For `CC(C)c1ccc(S(=O)(=O)N2CCN(C(C)C(=O)NC3CCCC3)CC2)cc1` (configuration not stated), the Potency result was “inactive”. Take `Cn1nnnc1SCCCNCc1ccc(Cl)cc1`: the Potency result was “inactive”. For `COc1ccc2c(c1)c(N1CCCC1=O)c(C(=O)Nc1ccc(OC)c(Cl)c1)n2C`, the Potency result was “inactive”.

In the case of `O=C1c2ccccc2C(=O)N1CCOc1ccc(F)cc1`, the Potency entry is “inactive”.

In the case of `O=C1CCCC(O)=C1N=Nc1ccc(S(=O)(=O)N2CCOCC2)cc1`, the Potency was 44.7 µM (active). `CCOc1ccc(OCC)c(NC(=O)c2cc(C)nc3c2c(C)nn3-c2cccc(Cl)c2C)c1`: the Potency result is “inactive”.

For the molecule `COC(=O)c1cc(NC(=O)c2cnc(SC)nc2-c2ccccc2)cc(C(=O)OC)c1`, the Potency entry is “inactive”. For `CCOC(=O)c1cccc(NS(=O)(=O)c2cc(-c3cnc(C)o3)ccc2OC)c1` the value was “inactive”; for `O=C(c1ccccc1F)N1CCC(c2nc3c(nnn3Cc3cccc(F)c3)c(=O)[nH]2)CC1`, “inactive”; for `O=C(O)c1ccc(S(=O)(=O)N2CCC(Cc3ccccc3)CC2)cc1`, “inactive”. For `CCc1cc(CNC(=O)CC2C(=O)NCCN2CC2CCCCC2)on1` (configuration not stated) the value was “inactive”. For `CCOC(=O)c1c(NC(=O)/C=C/c2ccco2)sc(C)c1C` the value was 35.5 µM (active); for `COC(c1ccccc1)c1nnc(CCC(=O)N2CCN(CCOc3ccccc3)CC2)o1` (configuration not stated), “inactive”.

Turning to `CCOc1ccc(OCC)c(Nc2nc3ccccc3n3nnnc23)c1`, the Potency entry was “inactive”. The entry for `O=C(Nc1cc(Cl)cc(Cl)c1)c1ccc2c(c1)N(Cc1cccc(Cl)c1)C(=O)c1ccccc1S2=O` (configuration not stated) is “inactive”; for `O=C(NC(=S)NC1CCCCC1)c1ccc(Cl)cc1` it is “inactive”; for `CCn1c(COc2ccc(OC)cc2)nnc1SCC(=O)Nc1cc(OC)ccc1OC` it is “inactive”.

Regarding `O=C1c2ccccc2C(=O)N1CCC(O)C[N+](=O)[O-]` (configuration not stated), the Potency is 28.2 µM (active).

For the molecule `COc1ccc(Cl)cc1S(=O)(=O)N1CCN(CC(=O)C(C)(C)C)CC1`, the Potency result was “inactive”.

Turning to `O=C(CNC(=O)Cc1ccccc1)N=Nc1c(O)[nH]c2ccc(Br)cc12`, the Potency result was “inactive”. Turning to `CCOC(=O)c1ccccc1NC(=O)CCc1c(C)nc2c(c1C)c(=O)n(C)c(=O)n2C`, the Potency entry is “inactive”. With `CCC(C)n1c(-c2cc(OC)c(OC)c(OC)c2)nc2nc3ccccc3nc21` (configuration not stated), the Potency entry is “inactive”. `COc1ccc(-c2nc(CS(=O)CC(=O)NCc3ccccn3)c(C)o2)cc1` (configuration not stated): the Potency was 17.8 µM (active). The entry for `CCOc1cc(/C=C(\C#N)C(=O)Nc2ccccc2C)ccc1OCc1cc(=O)n2nc(CC)sc2n1` is “inactive”; for `O=C(NCC(c1ccc(Cl)cc1)N1CCOCC1)c1ccccc1F` (configuration not stated) it is “inactive”; for `Cc1coc2c(O)cc3c(c12)OC1(N2CCCCC2)C(=O)NCCCC31` (configuration not stated) it is 17.8 µM (active). For `Cc1cc(NS(=O)(=O)c2ccc3oc(=O)c4ncn(C)c4c3c2)ccc1Br` the value was “inactive”. For `COc1ccc(Cl)cc1NC(=O)CCn1c(=O)c2cccn2c2ccccc21`, the Potency entry was “inactive”. For `CCN(CC)c1ccc(C(=O)NNC(=O)CCc2nc3ccccc3c(=O)[nH]2)cc1` the value was “inactive”; for `Cn1c(C(=O)N2CCC(C(N)=O)CC2)cc2c(=O)n(C)c3ccccc3c21`, “inactive”.

On to `FC(F)(F)c1cc(Nc2nc3ccccc3c3nncn23)ccc1Cl`, for which the Potency entry was “inactive”. As to `CC(C)CNc1ncnc2c1nnn2C`, the Potency entry is “inactive”. The entry for `COC(=O)c1ccc(NC(=O)c2cc(S(=O)(=O)N3CCC(C)CC3)cn2C)cc1` is “inactive”; for `CC(NC(=O)c1cc(Sc2ccc(F)cc2F)nc2ccccc12)c1ccccc1` (configuration not stated) it is “inactive”. On to `CCNC(=O)Cn1nc(C)n2c(cc3c(OC)cccc32)c1=O`, for which the Potency result was “inactive”. On to `O=C(NCc1ccccc1Cl)C1=Cc2cc(Br)ccc2OC1`, for which the Potency result was “inactive”.

`Cc1ccc(N2C(=O)CC(N3CCSCC3)C2=O)c(C)c1` (configuration not stated): the Potency was 50.1 µM (active).

`O=C(NCc1cccs1)c1ccc(CS(=O)Cc2ccccc2Cl)o1` (configuration not stated): the Potency entry is “inactive”. The entry for `CCOC(=O)c1ccccc1CN1C(=O)c2ccccc2S1(=O)=O` is “inactive”; for `COc1cccc(NC(C)=[N+](C)CCNS(=O)(=O)c2ccc(Cl)cc2)c1` it is 31.6 µM (active). For the molecule `Cn1c(=O)c2c(SCC(=O)NCC3CCCO3)nc(-c3ccccc3F)nc2n(C)c1=O` (configuration not stated), the Potency result is “inactive”. For `COc1ccc(C2=CC(c3ccccc3Cl)n3nc(-c4ccc(Cl)cc4)nc3N2)cc1` (configuration not stated), the Potency result was “inactive”.

`O=C(CSCc1cnn(-c2ccccc2)c1-n1cccc1)NCc1ccccc1Br`: the Potency entry is “inactive”.

For `Cc1ccccc1C(=O)Nc1sc2c(c1C(=O)N1CCC(C)CC1)CCCC2`, the Potency result is “inactive”. The entry for `N#CC1=C(N)Oc2c(c(=O)oc3ccccc23)C1c1ccccc1OC(=O)c1cccs1` (configuration not stated) is “inactive”. Consider `COc1cccc(Cn2c(CNS(=O)(=O)c3ccc(Cl)s3)nc3cccnc32)c1`, for which the Potency entry is “inactive”. As to `CCn1c(NC(=O)c2ccccc2)c(-c2cccs2)c(=O)c2ccccc21`, the Potency entry was “inactive”. `Cc1ccccc1-c1nc2scc(CCNC(=O)C(=O)Nc3ccc(F)cc3F)n2n1`: the Potency result is “inactive”.

`Cc1ccc(CCNC(=O)C2CCN(c3nnc(-n4cccc4CNc4ccc(C)cc4)s3)CC2)cc1`: the Potency result was “inactive”. For `CCOc1ccc(CNC(=O)C2CCC(=O)N2C2CCCC2)cc1OC` (configuration not stated) the value was “inactive”; for `COC(=O)CN(c1cccc(C(C)=O)c1)S(C)(=O)=O`, 50.1 µM (active); for `C/C(=N\N1CCN(Cc2ccc(C)cc2)CC1)c1ccco1`, “inactive”. For `C=CCn1c(SCC(=O)Nc2ccc(NC(C)=O)cc2)nc2sc(C)c(C)c2c1=O` the value was “inactive”; for `Cc1ccc(NC(=O)CN2C(=O)CC(C)Sc3ccccc32)c(C)c1` (configuration not stated), “inactive”; for `COc1ccc(N2CCN(c3nc(-c4ccccc4F)nc4ccccc34)CC2)cc1`, “inactive”. With `COc1ccc(CCN2C(=O)c3oc4cc(C)cc(C)c4c(=O)c3C2c2ccccc2F)cc1OC` (configuration not stated), the Potency result is “inactive”.

As to `Cc1oc2ncn(CC(C)C)c(=O)c2c1C(=O)N1CCN(c2ccccc2F)CC1`, the Potency result was “inactive”. As for `Cc1oc(C)c2c(=O)cc(-c3ccc4c(c3)OCO4)cc(OC(=O)c3ccc(Cl)cc3)c12`, the Potency result was “inactive”. With `COc1ccc(C(=O)C[n+]2ccc(C)cc2)cc1`, the Potency entry is “inactive”.

In the case of `Cc1cc(C)c([N+](=O)[O-])cc1-c1ccc(/C=N/NC(=O)c2nonc2N)o1`, the Potency result was “inactive”. For `O=C(NCc1ccccc1)C(=O)NCC(c1ccco1)S(=O)(=O)c1ccc(Cl)cc1` (configuration not stated) the value was 50.1 µM (active); for `Cc1ccc(CN2CCCn3nc(C(=O)NCc4ccccc4Cl)cc3C2=O)cc1`, “inactive”; for `CC1CCCN(Cc2nc3c(c(=O)n(C)c(=O)n3C)n2CC(=O)c2ccccc2)C1` (configuration not stated), “inactive”. The entry for `COC(=O)c1cccc(N2C(=O)C3C4C=CC(CC4)C3C2=O)c1` (configuration not stated) is “inactive”. For `COc1cc(/C=C2/C(=O)NN(c3ccc(F)cc3)C2=O)cc([N+](=O)[O-])c1O` the value was “inactive”. For `Cc1ccc(-c2cn3c(n2)sc2cc(C(=O)NCc4cccs4)ccc23)c(C)c1`, the Potency entry is “inactive”. The figure for `Oc1c(CN2CCCC2)cc(COCc2ccccc2)c2cccnc12` is 22.4 µM (active). On to `Cc1cc(=O)n2[nH]c(-c3cccc(Cl)c3)cc2n1`, for which the Potency result is “inactive”. `COc1cc(C(=O)NCCS(=O)(=O)N2CCN(c3ccccc3)CC2)cc(OC)c1OC`: the Potency entry was “inactive”. The figure for `O=C(CSc1nnc(-c2ccco2)o1)NCC(=O)c1ccccc1` is 44.7 µM (active); for `Cc1cc(C)cc(C(=O)NCCN2CCOCC2)c1` it is “inactive”; for `Cc1ccc(-c2nn(-c3ccccc3)cc2CN(Cc2ccccc2)C(=O)CCC(=O)O)o1` it is 7.94 µM (active). As to `COc1ccc(S(=O)(=O)n2nc(C)c(S(=O)(=O)N3CCCCCC3)c2C)cc1`, the Potency entry is “inactive”.

As for `CCC(Sc1nc2n[nH]c(C)c2c(=N)n1-c1ccccc1Cl)C(=O)N(CC)CC` (configuration not stated), the Potency result is “inactive”. For `CN(Cc1cccc2ncccc12)C(=O)CC1C(=O)NCCN1Cc1ccc(F)cc1` (configuration not stated) the value was 35.5 µM (active). The entry for `CC(OC(=O)CN1C(=O)COc2ccccc21)C(=O)NCc1ccc(F)cc1` (configuration not stated) is “inactive”; for `Cc1cccc(NC(=O)N2CCN(C)c3ncccc32)c1C` it is “inactive”. `COc1cccc(-n2c(SCC(=O)c3c[nH]c4ccccc34)nc3ccccc3c2=O)c1`: the Potency result was “inactive”.

Regarding `CCOC(=O)c1c(C)n(S(=O)(=O)c2ccc(C)cc2C)c2ccc(NS(=O)(=O)c3ccc(C)cc3C)cc12`, the Potency result is “inactive”.

Regarding `CC(=O)OC1=C(C(C)=O)N(Cc2ccccc2)S(=O)(=O)c2ccccc21`, the Potency entry is “inactive”.

Regarding `COc1cc(Cn2c(N)c(C(=O)NCc3ccco3)c3nc4ccccc4nc32)cc(OC)c1OC`, the Potency was 7.08 µM (active). As for `CC1CCC2(CC1)N=C(c1ccccc1)C(=O)N2CC(=O)Nc1ccc(F)c(Cl)c1` (configuration not stated), the Potency entry is “inactive”. The entry for `COc1ccc(CCNC(=O)c2nn(C)c3c2CSc2ccccc2-3)cc1OC` is “inactive”; for `NC(=O)c1ccsc1NC(=O)c1ccco1` it is 44.7 µM (active).

Source of the values: PubChem BioAssay AID485364 (National Center for Advancing Translational Sciences (NCATS), 2010).
